Rows were chosen to be rich in hits. Some 0.9% of all compounds tested hit in one or more screens of this group.
SRC1 TRFRET art: TR-FRET artefact, counter-screen to PPARgamma/SRC-1 agonist assay; TR-FRET detection artefact counter-screen, emission ratio; stronger effect = higher value; 99,000 tested, 0.34% active; TR-FRET ratio at 8 µM; in the data active = TR-FRET ratio above about 2300
SRC2 TRFRET art: TR-FRET artefact, counter-screen to PPARgamma/SRC-2 agonist assay. stronger effect = higher value. TR-FRET ratio at 8 µM. 200,000 tested, 0.4% active
PPARg SRC3 recr: promotes SRC-3 coactivator recruitment by human PPARgamma; biochemical PPARgamma/SRC-3 coactivator recruitment assay; 200,000 tested, 0.26% active; activation, % at 8 µM; P37231; in the data active = activation above about 23%
PPARg SRC2 recr: agonists of SRC-2 recruitment by human PPARgamma. P37231. activation, % at 8 µM. PPARgamma LBD-SRC-2 recruitment, biochemical. 200,000 tested, 0.34% active. AID 1032; in the data active = activation above about 22%
PPARg SRC-1 ag: PPARgamma-driven SRC-1 recruitment agonism | P37231 | PPARgamma-SRC-1 coactivator recruitment biochemical assay | activation, % at 8 µM | 200,000 tested, 0.41% active | AID 631; in the data active = activation above about 19%
SRC3 TRFRET art: TR-FRET artefact, counter-screen to PPARgamma/SRC-3 agonist assay | TR-FRET ratio at 8 µM | 99,000 tested, 0.39% active | PPARgamma/SRC-3 format; stronger effect = higher value | AID 1048
PPARg SRC2 conf: human PPARgamma SRC-2 recruitment agonism, confirmation. AID 1297. shares compounds with PPARg SRC3 recr. 790 tested, 52% active. biochemical SRC-2 recruitment by PPARgamma. activation, % at 8 µM; in the data active = activation above about 22%
PPARg SRC1 ag: human PPARgamma SRC-1 recruitment agonism, confirmation. shares compounds with PPARg SRC3 recr. PPARgamma–SRC-1 coactivator recruitment biochemical assay. activation, % at 8 µM. 790 tested, 43% active. AID 1300; in the data active = activation above about 20%
PPARg SRC3 ag: confirmation of agonists of SRC-3 recruitment by human PPARgamma; activation, % at 8 µM; shares compounds with PPARg SRC3 recr; AID 1301; 790 tested, 29% active; biochemical PPARgamma-SRC-3 coactivator recruitment, agonist mode; in the data active = activation above about 24%
Target sequence (P37231 whole entry, looked up): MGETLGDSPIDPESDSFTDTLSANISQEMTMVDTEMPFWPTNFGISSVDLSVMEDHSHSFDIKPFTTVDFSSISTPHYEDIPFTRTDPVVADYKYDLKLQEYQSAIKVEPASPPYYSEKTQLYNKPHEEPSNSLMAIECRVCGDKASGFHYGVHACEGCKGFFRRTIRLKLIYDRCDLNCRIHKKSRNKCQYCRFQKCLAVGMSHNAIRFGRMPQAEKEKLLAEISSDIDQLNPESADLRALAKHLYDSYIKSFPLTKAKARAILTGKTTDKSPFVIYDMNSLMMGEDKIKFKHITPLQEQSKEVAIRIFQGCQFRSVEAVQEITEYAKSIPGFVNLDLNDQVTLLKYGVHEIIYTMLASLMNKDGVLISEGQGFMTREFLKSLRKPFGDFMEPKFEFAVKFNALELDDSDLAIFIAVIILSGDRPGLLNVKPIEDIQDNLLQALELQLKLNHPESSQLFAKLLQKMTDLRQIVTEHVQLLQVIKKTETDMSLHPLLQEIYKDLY
Target sequence (Q9Y6Q9 whole entry, looked up): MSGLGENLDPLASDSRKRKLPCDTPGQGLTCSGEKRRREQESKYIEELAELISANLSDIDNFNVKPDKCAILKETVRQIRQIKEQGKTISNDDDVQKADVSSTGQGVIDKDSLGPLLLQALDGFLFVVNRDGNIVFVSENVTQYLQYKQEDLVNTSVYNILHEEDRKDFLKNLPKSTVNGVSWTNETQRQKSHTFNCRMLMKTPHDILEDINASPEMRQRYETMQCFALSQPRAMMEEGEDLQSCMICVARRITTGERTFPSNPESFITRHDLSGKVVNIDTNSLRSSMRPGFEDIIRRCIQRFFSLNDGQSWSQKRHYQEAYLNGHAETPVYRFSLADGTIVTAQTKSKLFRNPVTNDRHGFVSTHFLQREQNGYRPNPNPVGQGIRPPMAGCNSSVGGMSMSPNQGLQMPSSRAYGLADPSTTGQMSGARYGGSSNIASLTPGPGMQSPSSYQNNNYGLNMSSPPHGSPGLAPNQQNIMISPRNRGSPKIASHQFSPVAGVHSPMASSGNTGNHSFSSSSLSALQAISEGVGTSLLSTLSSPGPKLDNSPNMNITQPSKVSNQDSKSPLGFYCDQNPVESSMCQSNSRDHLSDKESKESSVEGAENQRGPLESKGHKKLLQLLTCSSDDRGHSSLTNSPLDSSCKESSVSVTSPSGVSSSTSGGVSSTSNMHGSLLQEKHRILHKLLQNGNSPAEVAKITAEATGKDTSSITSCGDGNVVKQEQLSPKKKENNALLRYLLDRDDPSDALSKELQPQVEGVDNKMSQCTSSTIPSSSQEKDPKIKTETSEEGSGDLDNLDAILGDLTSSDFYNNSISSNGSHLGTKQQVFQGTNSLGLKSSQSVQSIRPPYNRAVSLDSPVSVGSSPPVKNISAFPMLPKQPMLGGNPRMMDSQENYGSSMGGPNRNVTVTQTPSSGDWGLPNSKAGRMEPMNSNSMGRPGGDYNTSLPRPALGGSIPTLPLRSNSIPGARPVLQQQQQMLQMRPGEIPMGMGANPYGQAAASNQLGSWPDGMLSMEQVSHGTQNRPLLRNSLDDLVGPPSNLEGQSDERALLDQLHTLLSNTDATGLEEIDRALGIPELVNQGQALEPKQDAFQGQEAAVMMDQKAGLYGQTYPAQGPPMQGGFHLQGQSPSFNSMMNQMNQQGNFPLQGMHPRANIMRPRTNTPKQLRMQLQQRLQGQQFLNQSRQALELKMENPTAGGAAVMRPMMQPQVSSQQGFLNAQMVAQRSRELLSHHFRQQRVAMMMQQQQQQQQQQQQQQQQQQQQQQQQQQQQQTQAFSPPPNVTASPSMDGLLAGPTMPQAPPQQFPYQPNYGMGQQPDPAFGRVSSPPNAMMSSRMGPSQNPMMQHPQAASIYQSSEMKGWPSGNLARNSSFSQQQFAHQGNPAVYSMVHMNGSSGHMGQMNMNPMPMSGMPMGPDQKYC
Hits are given with their value; . = inactive; / = no result given. Rule as the data show it, unless noted: active = TR-FRET ratio above about 2000; inactive = the rest.

SMILES	SRC1 TRFRET art	SRC2 TRFRET art	PPARg SRC3 recr	PPARg SRC2 recr	PPARg SRC-1 ag	SRC3 TRFRET art	PPARg SRC2 conf	PPARg SRC1 ag	PPARg SRC3 ag
COc1cc(N=Nc2c(C)n(C)n(-c3ccccc3)c2=O)ccc1N	.	.	.	.	28.4	.	.	.	.
CN1CCN(NC(=S)NC(C)(C)CC(C)(C)C)CC1	.	.	.	.	.	.	/	/	/
Cc1c2cc(O)c(=O)cc-2oc2cc(O)c(O)cc12	/	.	27.2	.	.	/	.	.	.
COc1ccccc1NC(=O)CSc1c2c(nc3ccccc13)CCC2	.	.	.	.	.	.	/	/	/
N#Cc1ccccc1Sc1ccccc1C(=O)OCC(N)=O	.	.	.	.	.	.	/	/	/
Cc1ccc(NC(=O)/C(Cl)=C/c2ccccc2)cc1C	.	.	.	.	.	.	/	/	/
O=C1CCC/C(=N\NC(=O)COc2ccc(Cl)cc2)C1	.	.	.	.	.	.	/	/	/
O=C(Nc1cccc(S(=O)(=O)N2CCCC2)c1)c1cc(-c2ccccn2)nc2ccccc12	.	.	.	.	.	.	/	/	/
CC(C)OC(=O)CCCN1C(=O)c2ccc(N)cc2C1=O	/	.	.	23.3	.	/	.	.	.
CCOC(=O)C1=C(COC(=O)C2(C)CC2(Cl)Cl)NC(=O)NC1c1ccccc1 (stereo unspecified)	.	.	.	.	.	.	/	/	/
NC(N)=N/N=C/c1ccc(Br)cc1	.	.	.	.	.	.	/	/	/
COc1cc2cc3c(N)c(C(=O)NCc4ccco4)sc3nc2cc1OC	/	.	.	.	21.0	/	.	.	.
Cc1nn(C)c(-c2n[nH]c(=S)n2-c2ccccc2)c1Cl	.	2081	.	.	23.7	2211	.	.	.
S=c1[nH]nc(-c2cc(-c3ccco3)[nH]n2)n1-c1ccccc1	/	.	26.8	.	.	/	22.8	.	.
Cc1ccc(-c2csc(NC(=O)c3cccc(S(=O)(=O)N4CCN(C)CC4)c3)n2)cc1	.	.	.	.	.	.	/	/	/
Cc1cccc(NC(=O)CNC(=O)COc2ccc(-c3ccc(C#N)cc3)cc2)c1C	2605	.	.	.	26.7	.	.	.	.
CCC(=Nc1ccc(N)cc1)C1=C(O)C(C(=O)OC)C(C)(C)CC1=O (stereo unspecified)	/	.	38	23	23	/	.	.	.
COC(=O)c1cc(Br)c(=O)n(-c2ccccn2)c1	/	.	.	.	.	/	/	/	/
Cc1cccc(N2CCN(C(=O)c3ccncc3)CC2C)c1 (stereo unspecified)	/	.	.	.	.	/	/	/	/
CCOC(=O)/C(C#N)=C\c1ccc(CC)s1	/	.	.	.	.	/	/	/	/
Cc1c(Cl)c(-c2n[nH]c(=S)n2-c2ccc(F)cc2)nn1C	/	2050	47.6	31.2	32.6	/	27.7	.	.
Cn1c(-c2sc3cc(C(F)(F)F)cnc3c2-c2cccnc2)n[nH]c1=S	/	.	29.6	.	18.8	/	71.8	56.9	44.0
O=C(Nc1ccc(S(=O)(=O)Nc2ncccn2)cc1)c1ccc(Br)s1	/	2098	36.6	21.8	.	/	22.6	.	.
N/C(=N\OC(=O)COc1ccc(Br)cc1)c1cccnc1	.	.	.	.	.	.	/	/	/
Cc1cc(C)c2c(=O)[nH]c(SCC(=O)NCc3ccccc3)nc2n1	/	.	.	.	.	/	/	/	/
SMILES	SRC1 TRFRET art	SRC2 TRFRET art	PPARg SRC3 recr	PPARg SRC2 recr	PPARg SRC-1 ag	SRC3 TRFRET art	PPARg SRC2 conf	PPARg SRC1 ag	PPARg SRC3 ag
COc1cccc(C2C3=C(CCCC3=O)Nc3[nH]n(-c4ccccc4)c(=O)c32)c1 (stereo unspecified)	.	.	.	.	.	.	/	/	/
CCn1c(C2CCN(S(=O)(=O)c3ccc(OC)cc3)CC2)n[nH]c1=S	.	.	.	.	.	.	/	/	/
CCn1c(=O)cc(SCC(=O)Nc2ccc3c(c2)OCO3)c2ccccc21	/	2330	32	47	24	/	44	32	29
CCn1c(=O)c(=O)[nH]c2cc(C(=O)Nc3ccc(S(=O)(=O)N4CCCC4)cc3)ccc21	/	.	26.2	.	.	/	.	.	.
O=C(CSc1nnc(-c2ccc(S(=O)(=O)N3CCOCC3)cc2)o1)c1ccccc1F	/	.	.	.	.	/	/	/	/
Cc1cccc(NC(=O)C2c3ccccc3Oc3ccccc32)n1	.	.	.	.	.	.	/	/	/
Cc1ccccc1C(=O)NNC(=O)CSc1nc(-c2ccccc2)cc(=O)[nH]1	.	.	.	.	.	.	/	/	/
COc1ccc(-c2csc3[nH]c(=S)n(-c4ccccc4)c(=O)c23)cc1OC	2467	2183	.	24.9	.	2099	.	.	.
COC(=O)c1sccc1-n1cccc1C(=O)C(=O)N1CCOCC1	.	.	.	.	.	.	/	/	/
O=C1NN(c2ccccc2)C(=O)/C1=C/c1ccc(Sc2cccc3ccccc23)o1	2739	2448	.	38.9	29.8	2511	25.4	.	.
Cc1nc(SCC(=O)Nc2ccccc2)c2oc3ccccc3c2n1	/	.	.	.	.	/	/	/	/
CC(=O)NC1(C(F)(F)F)C(=O)Nc2c1c(=O)[nH]c(=O)n2CC(C)C (stereo unspecified)	.	.	.	.	.	.	/	/	/
CC1=NOC(=O)/C1=C\c1ccc(-c2ccccc2Br)o1	4294	3893	51.2	117.6	82.2	3608	78.9	61.1	57.8
CCOc1ccc(S(=O)(=O)N(C)c2ccc(OCC(=O)Nc3nc(-c4cc(OC)ccc4OC)cs3)cc2)cc1	2860	2453	.	26.2	24.6	2621	31.7	26.0	.
Fc1ccc(-c2nnsc2Sc2ccccn2)cc1	.	3478	58.1	145.1	.	6319	34.5	34.6	.
CC(=O)Nc1nc(C)c(C(C)=O)s1	/	.	.	.	.	/	/	/	/
Cn1cccc1C(=O)NC(=O)COC(=O)c1ccccc1Sc1ccccc1C#N	/	3090	29.3	21.8	24.1	/	.	.	.
CCCn1c(SCC(=O)N2CCCC(C)C2)nnc1-c1ccccn1 (stereo unspecified)	.	.	.	.	.	.	/	/	/
COc1ccc2c(c1)oc(=O)c1c3ccccc3[nH]c21	4961	3710	40.7	55.9	47.5	3944	44.2	32.7	26.8
Cc1ccccc1C(C(=O)NC1CCCC1)N(C(=O)CNC(=O)c1ccco1)c1cccnc1 (stereo unspecified)	.	.	.	.	.	.	/	/	/
Cn1cc(Cl)c(-c2n[nH]c(=S)n2-c2ccccc2)n1	2497	2159	.	35.2	29.5	2184	26.6	.	.
O=C(CSc1c2c(nc3cc(Cl)ccc13)CCCC2)NCc1ccco1	/	2007	.	25.6	.	/	28.6	21.3	.
CC(=O)c1cnc(-c2ccccc2Cl)s1	.	.	.	.	21.9	.	.	.	.

Bioassay records deposited in PubChem by The Scripps Research Institute Molecular Screening Center.
